# A selection: hits, their analogues and other compounds. The true share with any hit is near 3.9%.
# GBA mod = alters purified human glucocerebrosidase activity. P04062. purified enzyme, resorufin glucoside fluorescence (screen aimed at inhibitors), 20 min. Potency, µM. 1.1% of 48,000 active. AID 360; in the data active = potency below about 15 µM; inconclusive = mostly about 16 µM to 33 µM;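 note: the screen sought inhibitors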
#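 Wild-type enzyme at 0.2 nM final in 50mM citric acid/KH2PO4, 10mM sodium taurocholate, 0.01% tween-20, pH 5.9, with resorufin beta-D-glucopyranoside at 30 uM final. Compounds titrated, 20 min at RT, red fluorescence read; AC50 from titration.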
# FLuc inh = blocks Photinus pyralis firefly luciferase activity; P08659; purified firefly luciferase, luminescence, 8 min; Potency, µM (top dose mostly 57.1 µM), for the others: at the top dose activity change, negative = inhibition, usual class: inhibitors; 2.2% of 72,000 active; AID 411; note: % is set by controls: 0 for no effect and ±100 for the full control effect; nearly all actives have a fitted effect of over 40% in size
# Target sequence (P08659 whole entry, looked up): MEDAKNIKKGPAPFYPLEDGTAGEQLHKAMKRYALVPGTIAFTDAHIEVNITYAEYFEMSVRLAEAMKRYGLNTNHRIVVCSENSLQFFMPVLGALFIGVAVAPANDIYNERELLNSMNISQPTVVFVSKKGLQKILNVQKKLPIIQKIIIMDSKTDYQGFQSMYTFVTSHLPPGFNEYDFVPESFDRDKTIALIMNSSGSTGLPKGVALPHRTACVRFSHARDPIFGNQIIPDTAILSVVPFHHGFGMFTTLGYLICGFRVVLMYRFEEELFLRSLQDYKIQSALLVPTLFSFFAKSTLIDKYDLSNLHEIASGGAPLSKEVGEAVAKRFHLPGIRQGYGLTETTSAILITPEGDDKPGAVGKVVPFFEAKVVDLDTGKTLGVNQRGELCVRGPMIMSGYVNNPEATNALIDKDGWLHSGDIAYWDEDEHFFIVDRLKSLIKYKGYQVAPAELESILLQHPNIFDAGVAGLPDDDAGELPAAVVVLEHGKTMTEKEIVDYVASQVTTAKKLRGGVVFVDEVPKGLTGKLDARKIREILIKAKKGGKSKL
#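 Luminescence read-out after 8 min at room temperature; enzyme reaction used luciferin plus 10 uM ATP (linear range) in imidazole buffer pH 7.2 with KCl, MgCl2, Tween 20 and BSA. Each sample was run as a titration.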
# ERK AVP inh = inhibitors of vasopressin-stimulated ERK signaling pathway; HEK293-V1b, vasopressin-stimulated pERK AlphaScreen; AID 995; Potency, µM (highest dose often 57.5 µM), for inactives: at the highest dose activity, negative = inhibition, hits mostly inhibitors; 0.99% of 72,000 active; note: % is set by controls: 0 for no effect and ±100 for the full control effect; nearly all actives have a fitted effect of over 55% in size
#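 Overnight-seeded V1b-HEK293 cells in 1% FBS got compound, then vasopressin (25 nM final, 5 min, 37C), then lysis buffer. AlphaScreen detection of phospho-ERK; activity normalized to basal and full-stimulation controls.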
# PK Bst = pyruvate kinase (B. stearothermophilus) modulation | purified pyruvate kinase, luminescence ATP production; ribose 5-phosphate activator present at AC10 | Potency, µM | 1.2% of 51,000 active; in the data active = potency below about 11 µM; inconclusive = mostly about 12 µM to 25 µM;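 the screen sought inhibitors and activators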;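 note: scaled between full activation by ribose 5 phosphate and full inhibition by luteolin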
# * marks the source's active call; other numbers are inactive results; i = inactive; ? = inconclusive; . = not tested or not shown; [ ] = dose if it differs, or a comment. Unless noted, calls come from the whole dose curve; as a rule, active = well fitted curve in the direction sought with a large enough effect; inconclusive = small, poorly fitted or top-dose-only effect, or another doubt; inactive = no such curve, though single readings can be large; an effect the other way counts as inactive or inconclusive. Potency is the fitted concentration of half-maximal effect.
SMILES,GBA mod,FLuc inh,ERK AVP inh,PK Bst
O=C(Nc1ccc2nc3n(c(=O)c2c1)CCCCC3)c1ccccn1,.,13µM*,?,.
O=C(CSc1nc2ccccc2nc1SCC(=O)N1CCOCC1)N1CCOCC1,.,-3%,?,.
c1cc2c(cc1-c1cnc3n1CCC3)OCCO2,>77,-11%,16µM*,.
Cc1nc2ccc3nc(NC(=O)c4ccc5c(c4)OCCO5)sc3c2s1,>77,-4%,3%,>57
O=C(Nc1ccccn1)c1ccc2ccccc2n1,.,3.2µM*,7%,9*
COCC(=O)N1CCC2(CCCN(c3ccncc3)C2)CC1,.,1%[11.4 µM],10%,.
Oc1ccc([C@@H]2CNCc3sccc32)cc1O,.,-16%,?,.
O=C1OC2(CCCCC2)OC(=O)C1=CNc1ccc2c(c1)OCO2,>77,-3%,-3%,>57
O=C(c1cc(-c2cccc(O)c2)on1)N1CCCCC1,.,16µM*,?,.
CCn1nc(NC(=O)c2cccnc2)c2cc3cccc(C)c3nc21,>77,2%,4%,>57
Nc1ccc2nc(-c3ccc(Cl)cc3)[nH]c2c1,.,4µM*,.,.
Cc1noc(C)c1-c1cc(NCc2cccs2)ncn1,.,-1%[2.29 µM],-12%,.
Cc1ccc(Cn2c(N3CCCCCC3)nc3c2c(=O)[nH]c(=O)n3C)cc1,>77,0%,16µM*,>57
Cc1ccc(-c2[nH]nc3c2C(c2cccnc2)C(C#N)=C(N)O3)cc1 (centres undefined),>77,2%,13µM*,>57
CCOc1cc(C(=O)Nc2cc(C)on2)cc(OCC)c1OCC,>77,-1%,-26%,>57
C/C=C/c1ccc(OCCSc2nc(C)cc(=O)[nH]2)c(OC)c1,>77,-22%,-16%,.
COc1ccccc1CC(Cc1nc2ccccc2[nH]1)c1nc2ccccc2[nH]1 (centres undefined),.,.,32µM*,.
Cc1cc(NC(=O)c2ccc(NC(=O)c3cccs3)cc2)no1,2.4*,0%,-32%,>57
Cn1c(=O)c(-c2ccc(F)cc2)nc2cnc(OCc3ccccc3)nc21,.,1%[11.4 µM],-16%,.
COC(=O)[C@H](C)NC(=O)Nc1ccc(OC)c(OC)c1,>77,1%,-9%,>57
COC(=O)Cc1c(C)c2cc(Cl)c(OC(=O)c3ccco3)cc2oc1=O,>15,-1%,13µM*,>57
O=C(O)c1cn(C2CC2)c2cc(N3CCNCC3)c(F)cc2c1=O,.,3%[25.5 µM],1%,.
CCOc1ccc(CCNc2cc(C)nc3ncnn23)cc1OCC,.,2%,25µM*,.
C#C[C@]1(O)CCC2C3CCC4=Cc5oncc5C[C@@]4(C)C3CC[C@@]21C (some centres undefined),.,.,-17%,.
CCCCCCCCC1CO1 (centres undefined),.,.,2%,.
SMILES,GBA mod,FLuc inh,ERK AVP inh,PK Bst
O=C(O)[C@@H]1[C@@H]2C[C@H]([C@@H](Br)[C@H]2N2C(=O)CCC2=O)[C@@H]1C(=O)O,.,2%[11.4 µM],?,.
Nc1nc2c(ncn2C2OC(COC(=O)c3ccccc3)C(OC(=O)c3ccccc3)C2OC(=O)c2ccccc2)c(=O)[nH]1 (centres undefined),.,.,-23%,.
O=C(Cn1c(=O)oc2ccccc21)Nc1ccc(S(=O)(=O)N2CCCCC2)cc1,>77,1%,15%,>57
COc1cccc(-c2cc(C(=O)N3CCCc4ccccc43)no2)c1,>77,-23%,44%,.
COc1ccc(Nc2cc(C)nc(N3CCOCC3)n2)cc1,11*,-3%,?,1.5*
CC1(C)Cc2c(sc3nc(-c4cccs4)n(N)c(=O)c23)CO1,>77,13µM*,?,i
Cc1cccc(Nc2nc(N)nc(CN3CCC(C)CC3)n2)c1C,12*,2%,-4%,>57
CS(=O)(=O)c1ccc(Cn2c3c(c4cc(F)cc(F)c42)CCC[C@H]3CC(=O)O)cc1,.,-6%,?,.
O=C(COc1ccc(F)cc1)Nc1nccs1,.,13µM*,.,.
COc1ccc2oc(=N)c(C(=O)Nc3ccccc3)cc2c1,>77,32µM*,-4%,8.2*
CCc1cccc2c3c([nH]c12)[C@](CC)(CC(=O)O)OCC3,.,-3%,.,.
O=C(Nc1ccc2c(c1)OCCO2)c1ccc(CN2CCOCC2)cc1,?,16µM*,-14%,.
CCOC(=O)c1c(C)[nH]c(C(=O)COC(=O)c2oc3ccc(OC)cc3c2C)c1C,.,2%,2%,>57
Cc1ccc(O)c(-c2cc(-c3ccccc3C)[nH]n2)c1,?,-3%,1%,.
CN1C[C@H](c2ccccc2)C(O)([C@]2(c3ccccc3)CN(C)C[C@@H](c3ccccc3)C2=O)[C@H](c2ccccc2)C1 (some centres undefined),.,0%[11.4 µM],-1%[11.5 µM],.
O=C(/C=C\Nc1cccc(F)c1)c1ccc2c(c1)OCO2,.,0.4µM*,-10%,.
O=C(CSc1nnnn1-c1cccc2ccccc12)N1CCOCC1,>77,-2%,-10%,8*
c1ccc(CNc2ncnc3c2cnn3-c2ccccc2)cc1,?,-5%,15%,>57
O=C(Nc1ccc2c(c1)nc1n2CCN(C2CCCCC2)C1)c1ccco1,i,-6%,-11%,>57
COc1ccccc1CNc1ncnc2ccc(-c3ccccc3OC)cc12,.,-4%[2.29 µM],20µM*,.
COCCNc1nc(C)nc2c1nc(-c1ccccc1)n2CCN(C)C,.,.,-12%,.
COc1ccccc1N1CCN(CCN(C(=O)c2ccc(I)cc2)c2ccccn2)CC1,.,5%,.,.
c1ccc(-c2cnc(-c3cccnc3)o2)cc1,.,-22%,-29%,.
O=C(Nc1nc2ccc(S(=O)(=O)N3CCCCC3)cc2s1)c1ccncc1,?,-2%,?,>57
CCn1cnc2sc(-c3ccccc3)cc2c1=O,>77,13µM*,-13%,?
SMILES,GBA mod,FLuc inh,ERK AVP inh,PK Bst
Cc1ccc(/C=N/c2sc3c(c2C#N)CCC3)s1,11*,1.6µM*,-21%,4.3*
CCOC(=O)OCC1OC(c2ccc(C(C)=O)cc2)C=CC1OC(=O)OCC (centres undefined),.,.,38%[11.5 µM],.
CC(C)CO/N=C1/C[C@@H](O)[C@@H](O)[C@@H]2[C@@H]3C(=O)N(C4CCCCC4)C(=O)[C@H]3CC[C@H]12,.,3%[11.4 µM],14%[11.5 µM],.
COc1ccccc1CNc1ncnc2ccc(-c3cccnc3)cc12,.,-1%[2.29 µM],20µM*,.
Cc1nc(Nc2nc3ccccc3o2)nc2c1CCC2,.,7.9µM*,-7%,.
CCOC(=O)C1=C(C)NC(C)=C(C(=O)OC)[C@H]1c1cccc(Cl)c1Cl,.,0%,-17%,.
O=C(c1ccncc1)N1CCC2(CCCN(Cc3nccs3)C2)CC1,.,-3%[11.4 µM],1%,.
CC(C)N(CC(=O)O)CC(=O)O,.,2%[11.4 µM],-7%[11.5 µM],.
CS(=O)(=O)Nc1cccc(-c2ccc3ncnc(NCc4cccs4)c3c2)c1,.,0%[2.29 µM],16µM*,.
Cc1cc(C)nc(Nc2ccc(N3CCOCC3)cc2)n1,>77,-29%,?,.
O=C(Nc1ccc(N2CCCCC2)c(C(=O)O)c1)c1ccco1,>77,-1%,-16%,>57
O=C(COC(=O)c1ccc(Br)o1)Nc1nc2ccccc2s1,.,2%,?,.
O=C(Cn1cnc2sc(-c3ccccc3)cc2c1=O)N1CCOCC1,>77,2%,3%,>57
Cc1ccc2nc(NC(=O)C3CCN(S(=O)(=O)c4cccs4)CC3)sc2c1,?,0%,25µM*,>57
Cc1ccccc1-c1cc(N(C)Cc2ccco2)ncn1,.,0%[2.29 µM],-8%,.

# Source: PubChem BioAssay (National Center for Advancing Translational Sciences (NCATS))
